Laboratory results as given in PubChem BioAssay (EPA / NIEHS).
“And” between values parts separate entries of the source, which are not always exact repeats. Identical values can stand only once. Some structures have more than one record in an assay (separate samples or runs), and their calls can disagree. The source made the active and inactive calls. The calls were made as follows: active = hit-call score of the fitted dose curve at least 0.9, where 1 is the maximum; inactive = score below 0.9.

Columns and labels:
[1] = ATG_GATA_CIS: Attagene CIS-FACTORIAL HepG2 Assay for human GATA Binding Protein (AID 2282944); details: HepG2 GATA cis-element reporter, Attagene multiplex mRNA; actives raise or lower the signal
Summary of the method: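 Transient MRTU transfection, HepG2, 24 h compound exposure. Total RNA → oligo(dT) RT → PCR → 6-FAM primer extension → HpaI cut → CE. Bidirectional fit vs DMSO.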

[2] = ATG_GLI_CIS: Attagene CIS-FACTORIAL HepG2 Assay for human Zinc Finger Protein GLI1 (AID 2282945); details: HepG2, Attagene cis-factorial reporter mRNA, GLI element; actives raise or lower the signal
Summary of the method: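 Bidirectional curve fits relative to DMSO, using reporter mRNA levels from RT-PCR plus capillary electrophoresis. Cells were HepG2 transiently carrying cis-regulated reporter constructs, harvested 24 h after dosing.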

[3] = ATG_ISRE_CIS: Attagene CIS-FACTORIAL HepG2 Assay for human Interferon Regulatory Factor 1 (IRF1) binding to an Interferon-Stimulated Response Element (ISRE) (AID 2282948); details: HepG2 ISRE cis-reporter (Attagene), mRNA transcription readout; actives raise or lower the signal
Summary of the method: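 Multiplexed mRNA reporter readout in human liver HepG2 cells: cis-element-driven reporters transfected, compound added for 24 h, transcripts amplified, fluorescently labelled and sized by capillary electrophoresis; curve fitting bidirectional against DMSO.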

[4] = ATG_M_32_CIS: Attagene CIS-FACTORIAL HepG2 Assay for M32 Transcription Factor (Internal Marker) (AID 2282949); details: HepG2 Attagene cis-factorial M32 reporter, mRNA; actives raise or lower the signal;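 also: background control marker of the multiplexed CIS panel rather than a real target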
Summary of the method: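 Using DMSO as baseline, bidirectional curve fits were applied to reporter mRNA signals. These came from transiently transfected HepG2 cells exposed for 24 h, with RNA analysed by RT-PCR, FAM primer extension, HpaI digestion and CE.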

[5] = ATG_M_06_CIS: Attagene CIS-FACTORIAL HepG2 Assay for M06 Transcription Factor (Internal Marker) (AID 2282950); details: HepG2 Attagene CIS-FACTORIAL M06 internal marker reporter; actives raise or lower the signal
Summary of the method: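 Read-out is fluorescence of labelled reporter cDNA fragments resolved by capillary electrophoresis after RT-PCR. Cells: HepG2 carrying transfected cis-promoter reporter units, treated 24 h. Gain or loss of signal fitted relative to DMSO.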

[6] = ATG_MRE_CIS: Attagene CIS-FACTORIAL HepG2 Assay for human Metal Responsive Element (MRE) (AID 2282954); details: HepG2 MRE cis-reporter transcription, Attagene multiplex; actives raise or lower the signal
Summary of the method: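 Multiplexed cis-reporter assay in human HepG2 liver cells, 24 h incubation with test chemical. Reporter transcripts measured by RT-PCR and capillary electrophoresis; values from bidirectional curve fitting versus DMSO.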

[7] = ATG_PXRE_CIS: Attagene CIS-FACTORIAL HepG2 Assay for human Pregnane X Receptor Element (PXRE) (AID 2282957); details: HepG2 Attagene CIS-FACTORIAL PXRE reporter, mRNA; actives raise or lower the signal
Summary of the method: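 Fluorescent capillary electrophoresis of amplified reporter cDNA gave the signal, collected 24 h after dosing HepG2 cells that held transfected cis-element reporter constructs.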

[8] = ATG_Sox_CIS: Attagene CIS-FACTORIAL HepG2 Assay for human SRY-box transcription factor (SOX) (AID 2282960); details: HepG2 Attagene cis-factorial SOX reporter, mRNA; actives raise or lower the signal
Summary of the method: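 Using transiently transfected HepG2 cells, reporter transcription driven by cis elements was assessed 24 h after dosing. Signal was fluorescence of capillary-separated RT-PCR products, with DMSO defining baseline activity.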

[9] = target: Transcription factor Sp1 (Homo sapiens) (UniProt P08047); assay: ATG_Sp1_CIS: Attagene CIS-FACTORIAL HepG2 Assay for human Specificity Protein 1 (Sp1) (AID 2282961); details: HepG2 Sp1 cis-reporter transcription, actives raise or lower the signal
Transcription factor Sp1 (Homo sapiens), sequence (P08047 whole entry, looked up): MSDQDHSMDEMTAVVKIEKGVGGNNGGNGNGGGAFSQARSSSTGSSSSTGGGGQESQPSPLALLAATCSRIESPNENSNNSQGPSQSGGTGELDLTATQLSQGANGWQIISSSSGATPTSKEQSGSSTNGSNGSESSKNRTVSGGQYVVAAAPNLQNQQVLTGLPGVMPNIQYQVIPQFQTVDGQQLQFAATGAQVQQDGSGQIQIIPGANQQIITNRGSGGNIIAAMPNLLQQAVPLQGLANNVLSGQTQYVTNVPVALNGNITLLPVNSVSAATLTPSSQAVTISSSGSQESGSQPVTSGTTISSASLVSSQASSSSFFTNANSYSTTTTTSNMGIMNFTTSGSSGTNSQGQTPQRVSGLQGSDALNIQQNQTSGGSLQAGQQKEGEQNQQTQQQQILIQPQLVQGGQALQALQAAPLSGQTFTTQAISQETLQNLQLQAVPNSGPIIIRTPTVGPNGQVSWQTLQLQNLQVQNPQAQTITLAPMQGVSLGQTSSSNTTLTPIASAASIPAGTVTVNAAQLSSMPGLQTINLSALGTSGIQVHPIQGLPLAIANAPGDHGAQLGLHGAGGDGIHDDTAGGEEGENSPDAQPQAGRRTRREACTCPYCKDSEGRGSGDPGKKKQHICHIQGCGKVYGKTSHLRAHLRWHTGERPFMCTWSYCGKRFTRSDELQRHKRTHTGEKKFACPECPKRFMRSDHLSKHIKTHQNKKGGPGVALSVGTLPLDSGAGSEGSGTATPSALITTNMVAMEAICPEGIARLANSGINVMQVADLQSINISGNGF
Summary of the method: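 After transient transfection of HepG2 cells with cis-promoter reporter units and 24 h chemical treatment, reporter transcripts were quantified by RT-PCR and capillary electrophoresis fluorescence. Gain- and loss-of-signal fitted against DMSO.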

[10] = ATG_SREBP_CIS: Attagene CIS-FACTORIAL HepG2 Assay for human Sterol Regulatory Element Binding (SREBP) (AID 2282962); details: HepG2 Attagene cis-factorial SREBP reporter, mRNA; actives raise or lower the signal
Summary of the method: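 Endogenous factor activity is measured in HepG2 through multiplexed reporter units under cis-element control. Following a 24 h incubation, reporter transcripts are reverse-transcribed, PCR-amplified and sized by capillary electrophoresis; activity is fitted in both directions relative to DMSO.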

[11] = target: Signal transducer and activator of transcription 3 (Homo sapiens) (UniProt P40763); assay: ATG_STAT3_CIS: Attagene CIS-FACTORIAL HepG2 Assay for human Signal Transducer and Activator of Transcription 3 (STAT3) (AID 2282963); details: HepG2, Attagene cis-factorial STAT3 reporter transcription; actives raise or lower the signal
Signal transducer and activator of transcription 3 (Homo sapiens), sequence (P40763 whole entry, looked up): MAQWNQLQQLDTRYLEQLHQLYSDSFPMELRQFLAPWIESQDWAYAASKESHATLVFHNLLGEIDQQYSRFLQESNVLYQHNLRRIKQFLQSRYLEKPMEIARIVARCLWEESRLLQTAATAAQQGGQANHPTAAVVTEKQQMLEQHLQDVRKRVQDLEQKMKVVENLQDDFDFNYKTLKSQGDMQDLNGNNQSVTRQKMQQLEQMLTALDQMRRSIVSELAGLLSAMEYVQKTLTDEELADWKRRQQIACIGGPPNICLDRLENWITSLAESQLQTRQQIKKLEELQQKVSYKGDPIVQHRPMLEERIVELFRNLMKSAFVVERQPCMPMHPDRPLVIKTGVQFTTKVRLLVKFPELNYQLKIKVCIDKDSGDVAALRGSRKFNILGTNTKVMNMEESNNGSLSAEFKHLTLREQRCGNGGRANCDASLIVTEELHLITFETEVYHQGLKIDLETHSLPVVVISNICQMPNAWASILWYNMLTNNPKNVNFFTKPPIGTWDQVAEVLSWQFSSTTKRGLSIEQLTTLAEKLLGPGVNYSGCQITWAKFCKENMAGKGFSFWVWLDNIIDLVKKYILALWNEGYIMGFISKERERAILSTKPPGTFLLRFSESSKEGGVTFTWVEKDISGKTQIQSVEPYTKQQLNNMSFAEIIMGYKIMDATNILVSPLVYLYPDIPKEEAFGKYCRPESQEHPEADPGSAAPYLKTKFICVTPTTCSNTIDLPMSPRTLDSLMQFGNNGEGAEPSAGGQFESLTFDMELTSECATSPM
Summary of the method: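 Cis-factorial format: endogenous transcription factors in HepG2 drive transfected reporter units. After 24 h treatment, reporter RNA was reverse-transcribed, amplified, FAM-labelled and HpaI-digested before CE analysis; activity scored in both directions against DMSO.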

[12] = ATG_TA_CIS: Attagene CIS-FACTORIAL HepG2 Assay for human TA Basal Promoter (AID 2282964); details: HepG2 Attagene CIS-factorial TA basal promoter reporter; actives raise or lower the signal
Summary of the method: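 Read-out: fluorescent reporter-transcript fragments resolved by capillary electrophoresis after RT-PCR and HpaI digestion. Source: HepG2 cells carrying transiently transfected multi-reporter cis constructs, treated 24 h. Endpoint fitted bidirectionally relative to DMSO.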

[13] = ATG_TCF_b_cat_CIS: Attagene CIS-FACTORIAL HepG2 Assay for human T-Cell-Factor with beta-catenin (TCF/b-cat) (AID 2282965); details: HepG2 TCF/beta-catenin cis-reporter transcription, actives raise or lower the signal
Summary of the method: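 Endogenous TCF/LEF activity read as reporter transcript level via RT-PCR and capillary electrophoresis fluorescence in transfected HepG2, 24 h exposure; gain or loss of signal fitted against DMSO controls.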

[14] = ATG_TAL_CIS: Attagene CIS-FACTORIAL HepG2 Assay for human TAL Basal Promoter (AID 2282966); details: HepG2 Attagene cis-factorial TAL promoter reporter; actives raise or lower the signal;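 also: background control endpoint measuring basal TAL promoter reporter mRNA not a specific factor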
Summary of the method: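 Transiently transfected HepG2 (cis-regulated reporter units), 24 h treatment, mRNA read by fluorescent CE after RT-PCR; bidirectional fit, DMSO baseline.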

[15] = target: X-box-binding protein 1 (Homo sapiens) (UniProt P17861); assay: ATG_Xbp1_CIS: Attagene CIS-FACTORIAL HepG2 Assay for human X-box Binding Protein 1 (XBP1) (AID 2282972); details: HepG2 XBP1 cis-element reporter, Attagene multiplex; actives raise or lower the signal
X-box-binding protein 1 (Homo sapiens), sequence (P17861 whole entry, looked up): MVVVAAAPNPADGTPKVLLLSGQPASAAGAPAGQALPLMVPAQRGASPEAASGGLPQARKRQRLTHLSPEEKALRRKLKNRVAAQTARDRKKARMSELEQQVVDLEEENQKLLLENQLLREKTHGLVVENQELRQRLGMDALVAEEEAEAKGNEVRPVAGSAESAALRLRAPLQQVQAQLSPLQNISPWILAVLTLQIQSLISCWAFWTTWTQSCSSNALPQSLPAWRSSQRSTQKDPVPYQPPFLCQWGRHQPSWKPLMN
Summary of the method: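 Multiplexed cis-reporter readout in transfected HepG2 liver cells. Exposure lasted 24 hours. Activity in either direction was fitted against DMSO as negative control and baseline.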

[16] = target: Transcriptional activator Myb (Homo sapiens) (UniProt P10242); assay: ATG_Myb_CIS: Attagene CIS-FACTORIAL HepG2 Assay for human Myeloblastosis (Myb) Proto-Oncogene Transcription Factor (AID 2282986); details: HepG2 Attagene CIS-FACTORIAL Myb reporter transcription; actives raise or lower the signal
Transcriptional activator Myb (Homo sapiens), sequence (P10242 whole entry, looked up): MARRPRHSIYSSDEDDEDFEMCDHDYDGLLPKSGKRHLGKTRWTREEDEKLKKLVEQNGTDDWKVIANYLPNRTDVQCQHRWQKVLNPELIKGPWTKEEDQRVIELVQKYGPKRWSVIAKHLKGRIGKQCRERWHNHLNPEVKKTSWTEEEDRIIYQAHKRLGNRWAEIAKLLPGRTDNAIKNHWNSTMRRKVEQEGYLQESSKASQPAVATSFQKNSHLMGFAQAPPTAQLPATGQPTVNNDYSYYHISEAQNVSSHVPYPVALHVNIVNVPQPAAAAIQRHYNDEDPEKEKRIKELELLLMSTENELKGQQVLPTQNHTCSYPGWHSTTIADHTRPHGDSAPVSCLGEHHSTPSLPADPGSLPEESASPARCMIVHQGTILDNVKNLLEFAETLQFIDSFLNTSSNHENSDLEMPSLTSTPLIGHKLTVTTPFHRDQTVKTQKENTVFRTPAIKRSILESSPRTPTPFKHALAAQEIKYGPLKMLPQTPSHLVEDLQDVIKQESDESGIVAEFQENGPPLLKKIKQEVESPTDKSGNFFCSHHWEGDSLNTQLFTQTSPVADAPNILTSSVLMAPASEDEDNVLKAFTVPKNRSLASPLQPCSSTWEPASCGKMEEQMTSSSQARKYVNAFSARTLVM
Summary of the method: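 Multiplexed cis-reporter system in HepG2: transient transfection, 24 h treatment, mRNA readout by RT-PCR and capillary electrophoresis. Both increases and decreases are scored versus DMSO negative control.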

[17] = ATG_NFI_CIS: Attagene CIS-FACTORIAL HepG2 Assay for human Nuclear Factor I (NFI) (AID 2282989); details: HepG2 cis-regulatory reporter, NFI response element transcription; actives raise or lower the signal
Summary of the method: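 Transient MRTU transfection of HepG2 → 24 h chemical dosing → total RNA, oligo(dT) RT → PCR, 6-FAM primer extension, HpaI cut → capillary electrophoresis. Endpoint fitted bidirectionally relative to DMSO.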

[18] = target: Myc proto-oncogene protein (Homo sapiens) (UniProt P01106); assay: ATG_Myc_CIS: Attagene CIS-FACTORIAL HepG2 Assay for human Myelocytomatosis (Myc) Proto-Oncogene Transcription Factor (AID 2282990); details: HepG2, Attagene cis-reporter transcription factor activity; actives raise or lower the signal
Myc proto-oncogene protein (Homo sapiens), sequence (P01106 whole entry, looked up, the tested form may be a part): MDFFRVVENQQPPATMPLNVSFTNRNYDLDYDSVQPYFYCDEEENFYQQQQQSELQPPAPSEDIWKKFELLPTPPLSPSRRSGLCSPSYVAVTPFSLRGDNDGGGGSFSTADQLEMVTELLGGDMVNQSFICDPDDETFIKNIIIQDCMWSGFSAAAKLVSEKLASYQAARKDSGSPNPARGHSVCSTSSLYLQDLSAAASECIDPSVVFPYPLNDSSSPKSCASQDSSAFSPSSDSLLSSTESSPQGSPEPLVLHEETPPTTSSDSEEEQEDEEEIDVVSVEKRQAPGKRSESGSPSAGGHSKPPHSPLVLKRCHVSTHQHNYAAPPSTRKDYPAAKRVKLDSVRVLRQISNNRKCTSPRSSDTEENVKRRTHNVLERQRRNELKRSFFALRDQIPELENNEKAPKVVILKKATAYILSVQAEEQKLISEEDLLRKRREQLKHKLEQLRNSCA
Summary of the method: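 After 24 h chemical treatment of HepG2 cells carrying multiplexed cis-regulated reporter constructs, reporter transcripts quantified by RT-PCR and capillary electrophoresis of fluorescent fragments. Gain or loss fitted against DMSO baseline.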

[19] = ATG_Oct_MLP_CIS: Attagene CIS-FACTORIAL HepG2 Assay for human Octamer-Binding Transcription Factor (Oct) (AID 2282993); details: HepG2 Attagene cis-factorial Oct reporter, mRNA; actives raise or lower the signal
Summary of the method: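 Transient MRTU transfection of HepG2 → 24 h compound treatment → RNA isolation, reverse transcription, PCR → 6-FAM primer extension, HpaI digest → capillary electrophoresis. Activity fitted both directions against DMSO.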

CD40, CD40 (gene 958) = assay: BSK_SAg_CD40: BioMAP Diversity Plus: SAg Assay for CD40 Biomarker Activity (AID 2283088); details: primary human HUVEC with PBMC; actives raise or lower the signal
Summary of the method: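 Human umbilical vein endothelial cells co-cultured with PBMC; CD40 levels measured by ELISA with fluorescence read-out 24 h after chemical dosing. Gain or loss of signal fitted bidirectionally against DMSO baseline.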

Measured: AC50

CCCCCCC1CCCC(=O)O1 (stereo not given)
active: [7] 37.5 µM
not listed: CD40, CD40 (gene 958)
inactive: all other assays above

CC(C)C1OCCN1CCOC(=O)NCCCCCCNC(=O)OCCN1CCOC1C(C)C (stereo not given)
inactive: CD40, CD40 (gene 958)

O=[N+]([O-])c1cc(S(=O)(=O)Nc2ccccc2)ccc1Nc1ccccc1
active: CD40, CD40 (gene 958) 26 µM and 25 µM

CCOc1ccc2c(c1)C(C)CC(C)(C)N2 (stereo not given)
active: [7] 2 µM
not listed: CD40, CD40 (gene 958)
inactive: all other assays above

CC/C=C\CCCCCO
active: [7] 78.4 µM
not listed: CD40, CD40 (gene 958)
inactive: all other assays above

CCCc1c(OCCCCc2nn[nH]n2)ccc(C(C)=O)c1O
active: [6] 128 µM | [7] 27.4 µM | [10] 37.4 µM
not listed: CD40, CD40 (gene 958)
inactive: all other assays above

COc1ccc(C(=O)c2ccccc2O)c(O)c1
active: CD40, CD40 (gene 958) 29.9 µM
inactive: CD40, CD40 (gene 958)
